# Laboratory results published in PubChem BioAssay (NCATS).
# Records with an inconclusive call do not appear. Active and inactive are the calls of the source. Calls come from the whole dose curve; as a rule, active = well fitted inhibition curve with a large enough effect; inconclusive = small, poorly fitted or top-dose-only effect; inactive = no such curve, though single readings can be large or run the other way.
# Target: Retinaldehyde dehydrogenase 3 (Homo sapiens) (UniProt P47895)
# Test: qHTS for Inhibitors of the Aldehyde Dehydrogenase Family (ALDH1A3) Primary screen (AID 2061315);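 note: plate controls were DMSO vehicle for no effect and reference inhibitor for full effect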
# Conditions: ALDH inhibition qHTS; series mostly up to 56 µM; activity change, negative = inhibition: at the top concentration
Structure (SMILES),"activity change, negative = inhibition",Potency
Cc1ccc2nc3sc(C(=O)NC4CCC(O)CC4)cc3cc2c1 (configuration not stated),-23.4% (inactive),
COc1cccc(S(=O)(=O)NC2CCN(C#N)C2)c1 (configuration not stated),0.698% (inactive),
Nc1cc(S(=O)(=O)N2CCN(S(=O)(=O)c3ccc4c(c3)OCCO4)CC2)ccn1,4.66% (inactive),
Cc1cc(NS(=O)(=O)c2ccc(Nc3nc(-c4ccc(C)c(C)c4)cs3)cc2)no1,25.3% (inactive),
Cc1ccc(S(=O)(=O)Nc2cnccc2C(=O)Nc2nc(-c3ccco3)cs2)cc1,-5.42% (inactive),
CC(=O)Nc1cccc(OCc2cccc(C3Nc4ccccc4C(=O)N3Cc3ccco3)c2)c1 (configuration not stated),-28.5% (inactive),
Cc1ccc(CNc2ncnc3ccc(-c4ccc([C@@H](C)O)o4)cc23)o1,,inactive
N#CNC(=O)c1ccc(-n2cccc2/C=C2\NC(=O)N(CC(=O)Nc3ccc(F)cc3)C2=O)cc1,6.95% (inactive),
Cc1ccsc1CN(C)c1ncnc2ccc(-c3oc(-c4ccccc4)nc3C)cc12,-14.9% (inactive),
Cc1ccc(CNc2ncnc3ccc(-c4oc(-c5ccccc5)nc4C)cc23)o1,20.7% (inactive),
CN1CCN(C(=O)c2cccc(-c3ccc(CNc4ccc(N5CCN(C(=O)OC(C)(C)C)CC5)cc4)o3)c2)CC1,8.45% (inactive),
CCn1cnc2c(Nc3ccc(CC(=O)N=C(N)N)cc3)nc(C#N)nc21,3.28% (inactive),
O=C1Cc2cc(S(=O)(=O)N3CCN(c4ccc(Cl)cc4)CC3)ccc2N1,-7.11% [at 114 µM] (inactive),
COc1cc(O)c(C(CC(=O)N2C[C@H](C)C[C@H](C)C2)c2ccc3c(c2)OCO3)c(OC)c1 (some centres not stated),5.57% [at 114 µM] (inactive),

# Target: Aldehyde dehydrogenase 1A1 (Homo sapiens) (UniProt P00352)
# Test: qHTS for Inhibitors of the Aldehyde Dehydrogenase Family (ALDH1A1) Confirmatory screens (AID 2061316); note: nearly all actives have a fitted effect of over 65% in size; note: potency is the fitted concentration of half-maximal effect; for activity change, negative = inhibition: % is set by controls: 0 for no effect and ±100 for the full control effect
# Conditions: ALDH inhibition qHTS; series mostly up to 47.3 µM; activity change, negative = inhibition: at the top concentration
Structure (SMILES),"activity change, negative = inhibition",Potency
CC(=O)c1c(C)n(-c2ccc(C)cc2)c2ccc(OC(=O)COc3ccccc3)cc12,-1.56% (inactive),
Cc1ccc2nc3sc(C(=O)NC4CCC(O)CC4)cc3cc2c1 (configuration not stated),,12.7 µM (active)
CCOC(=O)c1c(C)n(-c2ccccc2)c2ccc(OC(=O)c3ccccc3)cc12,2.26% (inactive),
O=C(CCC1CCCN(S(=O)(=O)c2ccccc2F)C1)NCCCN1CCOCC1 (configuration not stated),2.28% (inactive),
COc1cccc(S(=O)(=O)NC2CCN(C#N)C2)c1 (configuration not stated),-34.7% (inactive),
Cc1ccc(S(=O)(=O)Nc2cnccc2C(=O)Nc2nc(-c3ccco3)cs2)cc1,,0.798 µM (active)
COc1ccc(-n2c(C)c(C(C)=O)c3cc(OC(=O)COc4ccccc4)ccc32)cc1,3.29% (inactive),
COc1ccc(-c2nc(CCNC(=O)c3c(F)cccc3Cl)cs2)cc1,-25.8% (inactive),
Cc1ccc(C(=O)NCC(c2ccc3c(c2)OCO3)N2CCN(c3ccc(F)cc3)CC2)cc1 (configuration not stated),-20.7% (inactive),
CC(=O)Nc1cccc(OCc2cccc(C3Nc4ccccc4C(=O)N3Cc3ccco3)c2)c1 (configuration not stated),,7.12 µM (active)
CSCCC(NS(=O)(=O)c1ccc2c(c1)oc(=O)n2C)C(=O)N1CCN(c2ccc(C(C)=O)cc2)CC1 (configuration not stated),-23.9% (inactive),
Cc1ccc(CNc2ncnc3ccc(-c4ccc([C@@H](C)O)o4)cc23)o1,,11.3 µM (active)
N#Cc1ccc(-c2ccc(CNc3ccc(N4CCOCC4)cc3)cn2)cc1,,4.49 µM (active)
COc1ccc2c(c1)c(C(=O)CN(C)C)c(C)n2C,-1.27% (inactive),
Cc1cc(C)cc(-c2ccc(C=O)cc2)c1,7.81% [at 86.7 µM] (inactive),
N#CNC(=O)c1ccc(-n2cccc2/C=C2\NC(=O)N(CC(=O)Nc3ccc(F)cc3)C2=O)cc1,0.85% (inactive),
Cc1ccc(-c2ccccc2C=O)c(C)c1,8.13% [at 99.6 µM] (inactive),

Structure (SMILES),"activity change, negative = inhibition",Potency
COc1ccc(-c2nc3ccccc3c(=O)n2Cc2ccccc2)cc1CNc1ccc(NC(C)=O)cc1,,11.3 µM (active)
Cc1cc(C)cc(-c2ccccc2C=O)c1,8.59% [at 86.7 µM] (inactive),
COc1ccc(Cl)cc1C(=O)NCc1nnc2cc(-c3nc(C)no3)ccn12,-7.68% (inactive),
CCN(CC)CC(=O)c1c(C)n(C)c2ccc(OC)cc12,1.54% (inactive),
CC(=O)c1c(C)n(-c2cccc(C)c2)c2ccc(OC(=O)COc3ccccc3)cc12,7.76% (inactive),
O=C(Cc1ccc(F)cc1)Nc1cccc(-c2nc3cccnc3s2)c1,-18.8% (inactive),
Cn1sc(=O)n(Cc2ccccc2)c1=O,,0.283 µM (active)
CC(=O)N1CCN(c2ccc(NCc3ccc(Br)o3)cc2)CC1,,10.1 µM (active)
Oc1cc2c(cc1CN1CCN(c3ncccn3)CC1)OCO2,,5.65 µM (active)
CC(=O)N1CCN(c2ccc(NCc3ccco3)cc2)CC1,,7.98 µM (active)
Cc1ccc(-c2cccc(C=O)c2)c(C)c1,-6.58% [at 86.7 µM] (inactive),
CCn1cnc2c(Nc3ccc(CC(=O)N=C(N)N)cc3)nc(C#N)nc21,-9.41% (inactive),
Cc1cccc(-c2ccccc2C=O)c1,6.78% [at 86.7 µM] (inactive),
Cc1oc(-c2ccccc2F)nc1CS(=O)(=O)CC(=O)N1CCN(c2cccc(C(F)(F)F)c2)CC1,-20.5% (inactive),
O=C(Nc1ncc(Cc2ccc(C(F)(F)F)cc2)s1)c1ccc(-c2ccccc2[N+](=O)[O-])o1,,6.34 µM (active)
Cc1cccc(C(=O)NCc2nnc3cc(-c4nc(C)no4)ccn23)c1,-25.3% (inactive),
